The text below walks through data of PubChem BioAssay AID504834 (National Center for Advancing Translational Sciences (NCATS), 2011).

The structures appear in SMILES notation. Hit rate of the full screen: of about 320,000 compounds, about 22,000 (6.9%) were called active. Roughly 27% stayed inconclusive and do not appear here. What follows is part of a selection rich in actives, with near analogues and random picks from the rest. Where a call stands in place of a potency, no number is given. A number with no mark means an inactive call. The call rests on the fitted dose curve; in most records, active means well fitted inhibition curve with a large enough effect; inconclusive means small, poorly fitted or top-dose-only effect, or another doubt; inactive means no such curve, though single readings can be large or run the other way.
Potency means the concentration at half of the fitted maximal effect.

The experiment is described as follows: Primary qHTS for delayed death inhibitors of the malarial parasite plastid, 96 hour incubation. The conditions noted are these: P. falciparum luciferase reporter growth; series mostly up to 28.7 µM. Summed up: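 Delayed-death screen, second-generation endpoint: infected erythrocytes, 2% hematocrit, 0.05% parasitemia final; 96 hours at 37 C, 5% CO2; luciferase detection reagent; luminescence decrease equals reduced growth.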
Consider `C/C(=N\NC(=O)c1cccnc1)c1ccc(-c2ccccc2)cc1`, for which the Potency entry was “inactive”. With `COc1ccccc1-c1nnc(SCC(=O)Nc2ccccc2)o1`, the Potency entry was “inactive”. `Cc1ccc(SCc2cc(=O)[nH]c(N3CCCCC3)n2)cc1`: the Potency was 5.22 µM (active). On to `NC(N)=N/N=C/c1ccc(Cl)c([N+](=O)[O-])c1`, for which the Potency was 11.7 µM (active).

As to `CCOc1ccccc1N1CCN(C(=S)Nc2ccc(S(N)(=O)=O)cc2)CC1`, the Potency result is “inactive”.

On to `Cc1cc(NC(=O)[C@H](C)NC(=O)c2ccco2)ccc1Br`, for which the Potency result was “inactive”. As for `COc1ccc(C(=O)NCCCN2CCOCC2)cc1Br`, the Potency entry was “inactive”.

In the case of `CCN(CC)CCC(c1ccc2c(c1)OCO2)c1c(OC)cc(OC)c2c(-c3ccccc3)cc(=O)oc12` (stereo not given), the Potency was 5.22 µM (active).

On to `O=S(=O)(c1ccc(F)cc1)N1CCN(C(=S)NCc2ccco2)CC1`, for which the Potency is 0.657 µM (active). Regarding `Cn1c2ccccc2c(=O)c2c(=O)n(Cc3ccco3)c(COc3ccccc3)nc21`, the Potency was 7.38 µM (active).

With `CCCN1C2CCCC1CC(NC(=O)c1cccc(OC)c1)C2` (stereo not given), the Potency entry is “inactive”. In the case of `Cc1nc2ccc(S(=O)(=O)NCC(=O)NCCN3CCCCC3C)cc2s1` (stereo not given), the Potency result was “inactive”. Still for that read-out and setting: the result for `C=CCn1c(=O)c(C(=O)NCc2ccc3c(c2)OCO3)c(O)c2ccccc21` reads “inactive”; that for `O=C(Cc1cccc2ccccc12)NNC(=O)Nc1ccc(Cl)cc1`, “inactive”; that for `COc1cc(C(=S)N2CCOCC2)ccc1O`, “inactive”.

`O=C(O)c1[nH]c2ccccc2c1C(c1cccc(O)c1)c1c(C(=O)O)[nH]c2ccccc12`: the Potency result was “inactive”. Still for that read-out and setting: the result for `Cc1noc(C)c1S(=O)(=O)N(CC(=O)NCc1ccc(Cl)cc1)c1ccc2c(c1)OCO2` reads “inactive”; that for `N=c1c2c(-c3ccccc3)c(-c3ccccc3)n(Cc3ccccc3)c2ncn1CCCO`, 4.65 µM (active).

Regarding `O=C(NCc1ccccc1)C(c1ccccc1)N(C(=O)c1csnn1)c1ccc(F)cc1` (stereo not given), the Potency result is “inactive”. Regarding `Cn1c(CO)cnc1SCc1ccccc1`, the Potency result is “inactive”. With `Cc1ccc(OCc2nnc(SC3CCc4ccccc4C3=O)n2C)cc1` (stereo not given), the Potency was 13.1 µM (active). On to `CC(C)C(=O)Nc1ccc2c(c1)oc1ccccc12`, for which the Potency result is “inactive”. `COC(=O)c1ccc(S(=O)(=O)N2CCc3ccccc3C2)cc1`: the Potency result was “inactive”. As to `Cc1ccc(S(=O)(=O)NCCC(=O)Nc2ccc(C)c(Cl)c2)cc1C`, the Potency result was “inactive”. `O=C(c1cccc(S(=O)(=O)N2CCOCC2)c1)N1CCOCC1`: the Potency result was “inactive”. Regarding `COCCCNS(=O)(=O)c1cccc(S(=O)(=O)c2cccc(S(=O)(=O)NCCCOC)c2)c1`, the Potency result was “inactive”. In the case of `Cc1cccc(NC(=O)CCN2CC(C)CC(C)C2)c1` (stereo not given), the Potency entry is “inactive”.

In the case of `COc1cc(C(CCN2CCN(c3ccccc3)CC2)c2c(OC)cc(OC)c3ccc(=O)oc23)cc(OC)c1OC` (stereo not given), the Potency was 8.28 µM (active). On the same count and under the same terms, the result for `O=C(OC1CCOC1=O)c1cccc(S(=O)(=O)Nc2ccc(F)cc2)c1` (stereo not given) reads “inactive”. As for `O=C1NCC(=O)N(Cc2ccccc2)/C1=C/c1ccccc1`, the Potency entry was “inactive”.

As to `COc1ccc(OC)c(S(=O)(=O)N2CCCC(C(=O)NCCc3ccccc3)C2)c1` (stereo not given), the Potency entry is “inactive”. Same read-out and setting: to `CCc1nc2ccc(C(=O)N3CCN(c4cccc(Cl)c4)CC3)cc2nc1CC` belongs 7.38 µM (active); to `COc1ccc(C2CC(c3ccc([N+](=O)[O-])cc3)=NN2C(C)=O)cc1` (stereo not given), “inactive”; to `O=C(Nn1cnc2ccccc2c1=O)c1ccc(F)cc1Cl`, 11.7 µM (active). As for `Cc1ccc(NS(=O)(=O)c2ccc(C(=O)NCCCN3CCOCC3)cc2)cc1`, the Potency result is “inactive”.

Take `COc1ccc(C(=O)Oc2cc(/C=N/NS(=O)(=O)c3ccc(C)cc3)ccc2OC)cc1`: the Potency entry was “inactive”. With `Cc1ccc(C(=O)NC(=S)NCCN2CCOCC2)cc1`, the Potency result is “inactive”. For `COc1ccccc1C1/C(=C(/O)c2ccc(C)cc2)C(=O)C(=O)N1Cc1ccco1` (stereo not given), the Potency entry was “inactive”. Turning to `COC(=O)c1ccccc1N=Nc1c(C)[nH][nH]c1=O`, the Potency entry is “inactive”. Regarding `CC1CN(S(=O)(=O)c2cccc(C(F)(F)F)c2)CN1C(=O)N1CCOCC1` (stereo not given), the Potency entry was “inactive”. Still for that read-out and setting: to `CCCSc1nc2c(c(=O)n(C)c(=O)n2C)n1Cc1ccc(C)cc1` belongs 13.1 µM (active); to `Cc1ccc(C(=O)NNC(=O)c2ccc3c(c2)OCCO3)cc1`, “inactive”; to `O=C(CN1C(=O)CSC1=O)N1CCCC(Nc2ccc(F)cc2)C1` (stereo not given), 1.65 µM (active). On to `Cc1onc(-c2ccc(Cl)cc2)c1-c1ccnn1S(=O)(=O)c1ccc(Cl)cc1`, for which the Potency is 1.17 µM (active).

With `COc1ccc(C(=O)N2CCCN(C)CC2)c(OC)c1`, the Potency entry is “inactive”. On the same count and under the same terms, to `Cc1cc(C)nc(Nc2n[nH]c(-c3ccccc3N)n2)n1` belongs “inactive”; to `Cc1c([N+](=O)[O-])c(N)nn1C`, “inactive”. For the compound `O=C(NCC1CCCO1)c1ccc(S(=O)(=O)Nc2ccc(F)cc2)cc1` (stereo not given), the Potency entry is “inactive”. Same read-out and setting: to `Cc1cccc(N2CCN(C(=O)C3CCN(S(=O)(=O)c4cnc[nH]4)CC3)CC2)c1C` belongs “inactive”. Take `C=CCn1c(SCCOc2ccc(OC)cc2)nnc1C(NC(=O)c1ccc(OC)cc1)C(C)C` (stereo not given): the Potency is 10.4 µM (active). On the same count and under the same terms, to `Cc1ccc(C(=O)O/N=C(\N)c2ccccn2)cc1Cl` belongs “inactive”. Same read-out and setting: to `COc1ccc2c(c1)c1ncn(Cc3ccccn3)c(=O)c1n2C` belongs “inactive”.

For the compound `CSc1ccc(NC(=O)/C=C/C(=O)O)cc1`, the Potency entry was “inactive”. For `CCc1ccc(S(=O)(=O)Nc2ccc(C)c(NS(C)(=O)=O)c2)cc1`, the Potency result was “inactive”. As for `CCN(CC)c1nc(-c2ccccc2)cc(C(F)(F)F)c1C#N`, the Potency entry was “inactive”. As to `O=c1cc(N2CCN(Cc3ccccc3)CC2)c(-c2ccccc2)n[nH]1`, the Potency entry is “inactive”. For the compound `CCCCOC(=O)Cn1c(=O)n(CC(=O)OCCCC)c2cc(C)ccc21`, the Potency entry was “inactive”.

Take `O=C(NC1CCN(Cc2ccccc2)CC1)c1ccccc1F`: the activity change, negative = inhibition is 202% [at 5.75 µM].

Regarding `CCN1C(=O)[C@@H]2[C@@H](c3ccc(-c4cccc(Cl)c4)cc3)N3CCC[C@@]3(C(=O)OC)[C@@H]2C1=O`, the Potency is 8.28 µM (active).

As to `Cn1cc(S(=O)(=O)Nc2ccc(Cl)cc2Cl)c(=O)n(C)c1=O`, the Potency result is “inactive”. `CC(=O)Nc1ccc(NC(=O)CC2CCCC2)cc1`: the Potency result was “inactive”. As for `Cc1ccc(NC(=S)N/N=C2/CCCc3c(C)cc(C)cc32)cc1`, the Potency result is “inactive”. `CN1CCC(=O)N([C@H](CO)Cc2ccccc2)CC1`: the Potency entry is “inactive”.

Consider `O=C(Cc1ccccc1)N1N=C(c2ccncc2)CC1(O)C(F)(F)F` (stereo not given), for which the Potency was 13.1 µM (active).

Turning to `CC(=O)Nc1cccc(OCC(=O)/C=C2\N(C)c3ccccc3C2(C)C)c1`, the Potency was 0.828 µM (active). Consider `CCC(=O)c1ccc(OCC(=O)OCC(=O)N2CCc3ccccc3C2)cc1`, for which the Potency result is “inactive”. Regarding `C/C(=N\NC(N)=S)c1cccnc1`, the Potency result is “inactive”. For `CCn1c(SCC(=O)Nc2ccc3c(c2)OCCO3)nnc1C(C)C`, the Potency entry was “inactive”.

With `COc1ccc(CCNC(=O)c2cnc(Cl)c(Cl)c2)cc1`, the Potency entry was “inactive”. As for `COc1cc(C(=O)OCC(=O)NC(C)CCc2ccccc2)cc(OC)c1OC` (stereo not given), the Potency result is “inactive”. Consider `Nc1ccccc1C(=O)NC1CCCCNC1=O` (stereo not given), for which the Potency result is “inactive”. Regarding `CCOC(=O)c1ccc(NC(=S)Nc2cc(C)cc(C)n2)cc1`, the Potency result is “inactive”. As for `O=C(Nc1ccc(C(=O)N2CCCCC2)cc1)c1cccc([N+](=O)[O-])c1`, the Potency entry is “inactive”.

For `COc1ccc(C(CNC(=O)c2ccc(S(=O)(=O)Nc3ccccc3F)cc2)N(C)C)cc1` (stereo not given), the Potency entry is “inactive”.

In the case of `CC(C)(CNC(=O)Cc1ccc(Cl)cc1Cl)N1CCOCC1`, the Potency result was “inactive”.

Take `CCOC(=O)N1CCC(c2cc(=O)n(-c3ccccc3)[nH]2)CC1`: the Potency result is “inactive”. `CSc1nnc(C2CCCN(CC(=O)Nc3ccccc3N3CCOCC3)C2)n1C(C)C` (stereo not given): the Potency result is “inactive”. With `CN(C)C(=O)CCC(=O)N1CCCCC1C(=O)Nc1ccc(Oc2ccccc2F)cc1` (stereo not given), the Potency entry is “inactive”. For the compound `O=C(NCCc1ccccn1)c1cccnc1Oc1ccc(Cl)cc1`, the Potency result is “inactive”.

Take `NS(=O)(=O)c1ccc(CNC(=O)c2cccc(S(=O)(=O)N3CCc4ccccc43)c2)cc1`: the Potency entry is “inactive”. As to `Cc1noc(NS(=O)(=O)c2ccc(NC(=O)C34CCC(CC3)C4)cc2)c1C`, the Potency result is “inactive”.

Regarding `CNc1nc2c(C)cccn2c(=O)c1C=Nc1ccc(OC)cc1`, the Potency result was “inactive”. Take `COc1ccc(S(=O)(=O)N2CCOCC2)cc1C(=O)NC1CCCCC1`: the Potency is 4.65 µM (active). As for `C=CCn1c(CCc2ccc(OC(C)C)cc2)n[nH]c1=S`, the Potency result was “inactive”. As for `COc1ccc(Cl)cc1NS(=O)(=O)c1cccc(C(=O)NC2CCC(O)CC2)c1` (stereo not given), the Potency result is “inactive”. `COC(=O)c1ccc(C23CC4(C2)[C@H](CN(Cc2cccnc2)[C@@H]4c2ccccc2)C3c2ccc(Cl)nc2)cc1` (stereo not given in full): the Potency is 2.33 µM (active). As to `COc1cccc(C(=O)CC(=O)C(=O)Nc2ccc([N+](=O)[O-])cc2C)c1`, the Potency entry is “inactive”. Still for that read-out and setting: the result for `O=C(NCCCN1CCN(Cc2ccccc2)CC1)C1CCN(S(=O)(=O)N2CCCC2)CC1` reads “inactive”. With `CCOCCCNC(=O)C(NC(=O)CNC(=O)c1ccccc1)c1ccc(OC)cc1` (stereo not given), the Potency result is “inactive”. For `CC(=O)C1=C(C)NC(=O)NC1c1ccc2c(c1)OCO2` (stereo not given), the Potency result was “inactive”.

Turning to `CCN(CC)CCCNC(=O)c1cc2c(=O)[nH]c3ccc(C)cc3c2s1`, the Potency result was “inactive”. The same measure, in the same setting: the result for `COC(=O)c1c(NC(=O)c2ccccc2F)sc2c1C(C(=O)OC)CC2` (stereo not given) reads “inactive”. For `CC(C)COc1ccc(C(=O)OCC(=O)NCCC2=CCCCC2)cc1`, the Potency entry was “inactive”. As to `CCn1c(SCC(=O)Nc2ccc3c(c2)OCCO3)nnc1-c1ccncc1`, the Potency result is “inactive”.

With `O=C(Cc1ccc(S(=O)(=O)N2CCOCC2)s1)NCCC(c1ccccc1)c1ccccc1`, the Potency was 7.38 µM (active). Take `COc1ccc(C(=O)NNC(=S)NC(=O)c2ccccc2)cc1`: the Potency was 6.57 µM (active).

For the compound `CS(=O)(=O)N1CCN(CC(=O)NC2CCCC2)CC1`, the Potency result was “inactive”.

On to `COCCCn1c(SCC(=O)Nc2ccccc2)nnc1-c1ccncc1`, for which the Potency entry is “inactive”.

Consider `O=c1[nH]c(-c2cccs2)nc2ccccc12`, for which the Potency result was “inactive”. On to `O=C(O)c1ccc(Cn2c(=S)[nH]c3cc(Cl)ccc3c2=O)cc1`, for which the Potency result is “inactive”.
